Compounds without any hit were thinned out: in the full panel of roughly 83,000, 20% have a hit.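 Single-dose data. Exposure time 48 hours. Values below 10 considered active.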 Values without a mark were called inactive. The source made the active and inactive calls.

What all share (experiment): NCI-60 one-dose screen, 48 h (100 = growth as untreated, 0 = no growth, -100 = all killed)
One experiment concerns NCI-H23 lung. The settings on record: 10 µM unless noted.
Another experiment deals with NCI-H322M lung. The settings on record: 10 µM unless noted.
The subject of another experiment is HOP-62 NSCLC. The settings on record: 10 µM unless noted.
A further experiment concerns NCI-H460 lung. The settings on record: 10 µM unless noted.
For a further experiment, the system named is HOP-92 NSCLC. The settings on record: 10 µM unless noted.
The test system of another experiment is NCI-H522 lung. The settings on record: 10 µM.
The subject of another experiment is A549/ATCC NSCLC. The settings on record: 10 µM unless noted.
A further experiment relates to 786-0 renal. The following applies: 10 µM unless noted.

As to `O=C(N/N=C/c1ccc(OC(F)F)c(OC2CCCC2)c1)c1cnn2c1NC(c1ccccc1)C2` (stereo not drawn), the growth in the experiment on NCI-H23 lung is 97.5%; in the experiment with NCI-H322M lung it was 92.6%; with HOP-62 NSCLC it was 84.9%; with NCI-H460 lung it was 82.4%; in the experiment on HOP-92 NSCLC it was 80.6%; in the experiment on NCI-H522 lung, 78.8%. For the same compound, the growth in the experiment on A549/ATCC NSCLC is 73.8%; in the experiment on 786-0 renal, 89.2%.
In the case of `Cc1ccc(S(=O)(=O)N2CCc3ccc(O)c4c3C2CCc2ccccc2-4)cc1` (stereo not drawn), the growth in the experiment on NCI-H23 lung is 95.9%; in the experiment with NCI-H322M lung, 99.1%; with HOP-62 NSCLC, 106%; in the experiment on NCI-H460 lung, 108%; in the experiment with HOP-92 NSCLC, 116%; in the experiment with NCI-H522 lung, 82.4%. Besides, the growth with A549/ATCC NSCLC was 102%; in the experiment with 786-0 renal, 100%.
Take `O=S(=O)(Nc1ccc(Cl)c(Cl)c1)c1ccc(-c2cnc(C3CC3)o2)cc1`: the growth is 39.6% with NCI-H23 lung; 40.7% in the experiment on NCI-H322M lung; 24% with HOP-62 NSCLC; 4.29% (active) with NCI-H460 lung; 48% in the experiment with HOP-92 NSCLC; 6.78% (active) in the experiment with NCI-H522 lung. Further, the figures for the growth in the experiment with A549/ATCC NSCLC and in the experiment on 786-0 renal were 25.5% and 46.3%, respectively.
For `O=C(c1cnn2c1NC(c1ccc(F)cc1)C2)N1CCCCC1` (stereo not drawn), the growth in the experiment on NCI-H23 lung was 105%; in the experiment with NCI-H322M lung, 112%; in the experiment on HOP-62 NSCLC it was 92.1%; with NCI-H460 lung, 105%; in the experiment on HOP-92 NSCLC, 97%; in the experiment on NCI-H522 lung it was 93.3%. Besides, the growth with A549/ATCC NSCLC was 98.2%; in the experiment on 786-0 renal, 106%.
On to `O=C1N/C(=C\c2ccccc2)c2ncccc21`, for which the growth in the experiment on NCI-H23 lung is 95%; with NCI-H322M lung, 95.8%; in the experiment with HOP-62 NSCLC, 100%; with NCI-H460 lung, 113%; in the experiment on HOP-92 NSCLC it was 94.9%; in the experiment on NCI-H522 lung it was 86.9%. Moreover, the growth was 106% with A549/ATCC NSCLC and 98.7% in the experiment with 786-0 renal.
In the case of `O=C(c1ccc2ncc(-c3nc(NC4CC4)ncc3F)n2c1)N1CCOCC1`, the growth in the experiment on NCI-H23 lung is 42.5%; in the experiment with NCI-H322M lung, 15.4%; in the experiment with HOP-62 NSCLC it was 7.33% (active); in the experiment with NCI-H460 lung it was 4.24% (active); in the experiment with HOP-92 NSCLC, -2.24% (active); in the experiment with NCI-H522 lung, 72.6%. Also, the figures for the growth in the experiment with A549/ATCC NSCLC and in the experiment with 786-0 renal were 13.9% and 9.09% (active), respectively.
Regarding `CCCCCCCCCCCCCCn1c2ccccc2c2c3c(c4c5cc(OC)ccc5oc4c21)C(=O)NC3=O`, the growth in the experiment on NCI-H23 lung was 103%; in the experiment on NCI-H322M lung, 106%; with HOP-62 NSCLC it was 117%; with NCI-H460 lung, 100%; in the experiment with HOP-92 NSCLC it was 106%; in the experiment with NCI-H522 lung, 98%. Also, the growth in the experiment on A549/ATCC NSCLC and in the experiment on 786-0 renal was 103% each time.
On to `COc1cccc2c(=O)c3c(sc12)c(NCCN(C)C)nc1ccccc13`, for which the growth with NCI-H23 lung is 32.4%; with NCI-H322M lung it was 26.2%; with HOP-62 NSCLC it was 27.2%; with NCI-H460 lung, -53.1% (active); in the experiment on HOP-92 NSCLC, -3.75% (active); with NCI-H522 lung it was 29.1%. Also, the growth in the experiment on A549/ATCC NSCLC is 7.73% (active); in the experiment on 786-0 renal it was 28.7%.
Consider `Nc1cc2[nH]c(=O)c3ccccc3c2cc1Br`, for which the growth in the experiment with NCI-H23 lung was 70.5%; in the experiment with NCI-H322M lung, 86%; in the experiment with HOP-62 NSCLC, 68.9%; in the experiment on NCI-H460 lung it was 67.3%; with HOP-92 NSCLC, 58.4%; in the experiment with NCI-H522 lung, 90%. For the same compound, the growth is 84.5% in the experiment with A549/ATCC NSCLC and 104% in the experiment on 786-0 renal.
For the compound `O=C(NCc1ccc(F)cc1)C1CN(c2ccc(Cl)cc2)N(c2ccc(Cl)cc2)C1=O` (stereo not drawn), the growth in the experiment with NCI-H23 lung is 78.8%; in the experiment on NCI-H322M lung it was 93.1%; in the experiment with HOP-62 NSCLC it was 60.5%; in the experiment with NCI-H460 lung, 48%; in the experiment on HOP-92 NSCLC, 91.1%; in the experiment on NCI-H522 lung it was 52.5%. For the same compound, the growth in the experiment with A549/ATCC NSCLC was 48.8%; in the experiment on 786-0 renal, 79.1%.
As to `NS(=O)(=O)c1ccc(C(=O)N/N=C(\CS(=O)(=O)c2ccccc2)c2cc3cc(Br)ccc3o2)cc1`, the growth in the experiment on NCI-H23 lung was 80.7%; in the experiment with NCI-H322M lung, 103%; in the experiment on HOP-62 NSCLC, 96%; in the experiment with NCI-H460 lung, 96.3%; in the experiment on HOP-92 NSCLC, 77.2%; in the experiment with NCI-H522 lung, 80.2%. Further, the growth in the experiment on A549/ATCC NSCLC is 87%; with 786-0 renal, 101%.
For `O=c1[nH]c(=S)c2c(n1CCCO)CCC2`, the growth in the experiment on NCI-H23 lung was 99.8%; in the experiment with NCI-H322M lung, 108%; in the experiment on HOP-62 NSCLC it was 104%; in the experiment with NCI-H460 lung, 107%; in the experiment on HOP-92 NSCLC, 109%; with NCI-H522 lung, 88.4%. Further, the growth with A549/ATCC NSCLC was 100%; in the experiment on 786-0 renal it was 102%.
Regarding `Cc1ccc(S(=O)(=O)N2CCc3ccc(O)c4c3C2Cc2ccc3c(c2-4)OCO3)cc1` (stereo not drawn), the growth in the experiment with NCI-H23 lung was 26.5%; in the experiment with NCI-H322M lung, 53.2%; in the experiment with HOP-62 NSCLC, 33.8%; in the experiment with NCI-H460 lung, 8.45% (active); with HOP-92 NSCLC, 29.1%; in the experiment on NCI-H522 lung, -19.8% (active). The growth in the experiment on A549/ATCC NSCLC is 18.1%; in the experiment on 786-0 renal, 12.6%.
Take `O=C(CC(O)c1ccccc1)Nc1ccccn1` (stereo not drawn): the growth in the experiment with NCI-H23 lung is 98.6%; with NCI-H322M lung, 93.3%; with HOP-62 NSCLC it was 103%; with NCI-H460 lung it was 112%; in the experiment with HOP-92 NSCLC, 77%; in the experiment with NCI-H522 lung, 96%. The results for the growth in the experiment with A549/ATCC NSCLC and with 786-0 renal were 95.8% and 102%, respectively.
As for `CCCN1CCN(c2ccc3nc(-c4ccc5nc(-c6ccc(C(F)(F)F)cc6)[nH]c5c4)[nH]c3c2)CC1`, the growth was -77.1% (active) with NCI-H23 lung; -95.7% (active) in the experiment on NCI-H322M lung; -62.6% (active) with HOP-62 NSCLC; -88.5% (active) in the experiment on NCI-H460 lung; 63% with HOP-92 NSCLC; -43.4% (active) with NCI-H522 lung. In addition, the values for the growth in the experiment with A549/ATCC NSCLC and in the experiment with 786-0 renal were -65.1% (active) and -90.2% (active), respectively.
Take `COc1ccc(/C=N/NC(=O)c2cnn(CC(O)Cc3ccccc3)c2N)cc1OC1CCCC1` (stereo not drawn): the growth is 93.2% in the experiment with NCI-H23 lung; 103% in the experiment on NCI-H322M lung; 85.5% with HOP-62 NSCLC; 98.5% in the experiment with NCI-H460 lung; 86.5% in the experiment on HOP-92 NSCLC; 92.7% in the experiment on NCI-H522 lung. Moreover, the growth in the experiment on A549/ATCC NSCLC was 96.3%; with 786-0 renal it was 97.9%.
